Experimental data: PubChem BioAssay
This is one part of the list. Activity calls are given as the source filed them.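 The calls were made as follows, unless noted: active = under 65% GFP response relative to DMSO; inconclusive = yeast strain with under 70 measured events; inactive = the rest.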

Tests used:
[1] = LAP4-GFP expression modulators in yeast, confirmation, cell-based, second cherry pick, flow cytometry (AID 2621;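 active = GFP signal as percent of the solvent control above about 150%, meaning raised reporter expression, limit read from the data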;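 also: ratio of well median GFP fluorescence to plate DMSO mean so 100% = DMSO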); conditions: S. cerevisiae LAP4-GFP strain, 3 h, at 10 µM, stronger effect = higher value
[2] = modulators of MEP2-GFP levels in yeast, confirmation, S. cerevisiae, flow cytometry GFP, second cherry picks (AID 2622;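 active = GFP signal above 150% of the solvent control wells, that is a rise of more than half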;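 also: median channel GFP fluorescence of all gated yeast cells per well; ratio of median GFP to plate DMSO average so 100% = DMSO level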); conditions: S. cerevisiae MEP2-GFP strain, 3 h, at 10 µM, stronger effect = higher value
[3] = RPL19A-GFP modulators in TOR pathway yeast, confirmation, cell-based, S. cerevisiae, flow cytometry, second cherry pick (AID 2623);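 also: median GFP channel fluorescence per well over the all cells gate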; conditions: S. cerevisiae RPL19A-GFP strain, 3 h, at 10 µM, stronger effect = lower value, 100% means same as DMSO wells
[4] = modulators of CIT2-GFP expression in yeast, confirmation, flow cytometry, second cherry pick, single plex (AID 2624;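 active = GFP response vs DMSO above about 150%, limit read from the data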;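 also: median green fluorescence per well over all gated yeast cells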); conditions: S. cerevisiae CIT2-GFP strain, 3 h, at 10 µM, stronger effect = higher value, DMSO control wells read 100%
[5] = AGP1-GFP expression modulators, hit retest, confirmation, cell-based, flow cytometry, S. cerevisiae, cherry pick set 2 (AID 2643;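 active = over 150 percent of DMSO response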;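 also: median GFP channel fluorescence over all cells without mother daughter split; sample median GFP divided by mean DMSO control so 100% equals DMSO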); conditions: S. cerevisiae AGP1-GFP strain, 3 h, at 10 µM, stronger effect = higher value
[6] = inhibitors of CD8+ T cell-vesicle binding, pilot screen, LFA-1/ICAM-1 modulator project, MLPCN validation set, flow cytometry (AID 2523;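 active = response below a set limit, under 55% cells CD8-positive and vesicle-bound, and CD8 cells' 90th-percentile brightness under 279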;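 as to vesicle binding response: mean PE anti-B7-1 fluorescence of CD8+ cells relative to row control; 100% = QL9-loaded vesicles with DMSO vehicle in the same plate row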); conditions: 2C mouse CD8+ T cells, at 7 µM, stronger effect = lower value; double positive events: measured here: CD8+/vesicle+ event percentage
[7] = target: Integrin beta-1 (Homo sapiens) + Integrin alpha-4 (Homo sapiens) (UniProt P13612+P05556); test: inhibition of HUTS-21 binding to VLA-4, pilot screen, VLA-4 allosteric modulator project, U937 cells, HUTS-21 mAb, flow cytometry, validation set (AID 2674;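 active = inhibition above 50%, about 3 SD of the validation set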;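 also: antibody binding induced by the VLA-4 ligand LDV present at three times its Kd; 0% = LDV ligand with antibody and no compound and 100% = antibody without LDV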); conditions: HUTS-21 LIBS mAb binding, at 6.7 µM, stronger effect = higher value, binding induced by LDV ligand
[8] = target: Beta-adrenergic receptor kinase 1 (Homo sapiens) (UniProt P25098); test: GRK2 binders displacing RNA aptamer, biochemical, validation, human GRK2, bead flow cytometry (AID 488806;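 active = aptamer binding inhibition above 30%, about 3 SD of noise from non-fluorescent compounds; inactive = inhibition at or below 30%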); conditions: bead-bound GRK2, FAM-aptamer displacement, at 10 µM, stronger effect = higher value
[9] = target: Beta-2 adrenergic receptor (Homo sapiens) (UniProt P07550); test: beta2AR agonists driving receptor internalization, pilot screen, cell-based, FAP fluorogen, flow cytometry, validation set (AID 504459;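 active = percent response above 42, roughly 3 SD of non-fluorescent test compounds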;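 also: agonist-driven loss of surface beta2AR via internalization measured by FAP dye flow cytometry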); conditions: Am2.2-beta2AR cells, FAP surface receptor flow cytometry; at 10 µM; stronger effect = higher value
[10] = target: AP-2 complex subunit beta (Homo sapiens) (UniProt P63010); test: inhibitors of arrestin peptide binding to AP2, pilot screen, biochemical, validation set, GST-AP2 beads, flow cytometry (AID 504541;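 active = inhibition above 54%, about 3 SD of non-fluorescent compounds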;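 also: AP2 carries R879A mutation and is captured from E. coli lysate; bead-bound FITC arrestin peptide fluorescence measuring arrestin peptide binding to AP2; 0% = DMSO wells and 100% = excess unlabeled arrestin peptide control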); conditions: FITC arrestin peptide, at 10 µM, stronger effect = higher value, AP2 beta2 appendage fragment, R879A mutant
[11] = yeast V-ATPase proton transport modulators, S. cerevisiae, pHLuorin, HTS validation (AID 504600; in the data active = response above about 15%;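 also: plate controls were DMSO for no effect and reference compound for full effect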); conditions: S. cerevisiae pHLuorin cytosolic pH, at 10 µM, stronger effect = higher value
[12] = test system: anti-desmoglein-3 scFv antibody binding to human DSG3; test: inhibitors of anti-DSG3 scFv binding to DSG3, pilot screen, biochemical, validation compound set, bead-based, flow cytometry (AID 588368;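 active = binding below the plate cutoff, the plate median minus 3 SD, with a reading above zero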;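 also: signal is the median channel fluorescence of bead-bound GFP antibody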); conditions: Protein G beads, DSG3-Fc, scFv-GFP binding, at 10 µM, stronger effect = lower value
[13] = inhibitors of fungal efflux pumps CDR1, CDR2, MDR1, pilot screen, validation compound set, multiplex, phenotypic (AID 588506;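 active = efflux inhibition above 0.42, the validation set average plus 4 SD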;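 also: Nile Red retained in cells so higher fluorescence means more efflux inhibition; 0 = negative control wells and 1 = enniatin B 25 µM full block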); conditions: S. cerevisiae pump-expressing triplex, Nile Red efflux flow cytometry; at 10 µM; stronger effect = higher value; the pumps come from Candida albicans
[14] = target: ATP-binding cassette sub-family B member 6 (Homo sapiens) (UniProt Q9NP58); test: ABCB6 transporter inhibitors, pilot screen, K562-ABCB6 cells, flow cytometry, validation set (AID 588550;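 active = inhibition above the screen-wide mean plus 3 SD, about 51%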;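 also: 0% = DMSO wells and 100% = benzethonium chloride 70 µM positive control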); conditions: K562-ABCB6 porphyrin accumulation, 1 h, at 10 µM, stronger effect = higher value
[15] = promoters of myeloid differentiation in arrested cells, primary screen, cell-based, GFP/MAC1 double positive, flow cytometry, validation set (AID 588685;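 active = differentiation response of at least 50%, scaled between solvent and reference control, from cells with both markers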;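 also: compound exposure lasts four days before antibody staining and flow analysis; 0% = DMSO wells and 100% = 5 µM fulvestrant positive control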); conditions: ER-HoxA9 marrow cells, stronger effect = higher value, normalized: vehicle 0, fulvestrant 100
[16] = superoxide lowering in aged yeast cells, pilot screen, validation compound set (AID 2706;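 active = superoxide response below 65% of plate, a cut near 3 SD across the whole screen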;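 also: yeast exposed to compound for one week at 30 degrees C before staining; 100% = mean of all compound wells on the same plate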); conditions: S. cerevisiae aging, superoxide DHE fluorescence; at 10 µM, stronger effect = lower value
[17] = compound autofluorescence in yeast s288c, dose response, artefact control for yeast TOR pathway GFP screen, s288c strain (AID 2757;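 active = fluorescence span over the dose series, or activity score, above about 33, limit read from the data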;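 also: thousands of bead-calibrated equivalent soluble fluorophore molecules from median cell fluorescence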); conditions: S. cerevisiae s288c, 520 nm autofluorescence, flow cytometry, 3 h; at 33 µM; stronger effect = higher value; zero means same as solvent-only cells

Sequence of Beta-2 adrenergic receptor (Homo sapiens) (P07550 whole entry, looked up): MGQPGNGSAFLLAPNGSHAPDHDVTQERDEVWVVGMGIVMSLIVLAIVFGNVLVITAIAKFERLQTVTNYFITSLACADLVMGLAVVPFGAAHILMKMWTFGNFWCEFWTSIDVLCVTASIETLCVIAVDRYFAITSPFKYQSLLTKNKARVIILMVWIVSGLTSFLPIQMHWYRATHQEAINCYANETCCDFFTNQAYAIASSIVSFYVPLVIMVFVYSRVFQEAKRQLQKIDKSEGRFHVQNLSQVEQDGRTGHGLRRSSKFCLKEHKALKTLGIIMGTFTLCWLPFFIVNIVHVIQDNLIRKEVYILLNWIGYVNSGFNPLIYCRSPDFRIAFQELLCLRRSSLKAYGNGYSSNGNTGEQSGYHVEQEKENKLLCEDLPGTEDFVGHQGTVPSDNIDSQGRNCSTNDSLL
Sequence of Beta-adrenergic receptor kinase 1 (Homo sapiens) (P25098 whole entry, looked up): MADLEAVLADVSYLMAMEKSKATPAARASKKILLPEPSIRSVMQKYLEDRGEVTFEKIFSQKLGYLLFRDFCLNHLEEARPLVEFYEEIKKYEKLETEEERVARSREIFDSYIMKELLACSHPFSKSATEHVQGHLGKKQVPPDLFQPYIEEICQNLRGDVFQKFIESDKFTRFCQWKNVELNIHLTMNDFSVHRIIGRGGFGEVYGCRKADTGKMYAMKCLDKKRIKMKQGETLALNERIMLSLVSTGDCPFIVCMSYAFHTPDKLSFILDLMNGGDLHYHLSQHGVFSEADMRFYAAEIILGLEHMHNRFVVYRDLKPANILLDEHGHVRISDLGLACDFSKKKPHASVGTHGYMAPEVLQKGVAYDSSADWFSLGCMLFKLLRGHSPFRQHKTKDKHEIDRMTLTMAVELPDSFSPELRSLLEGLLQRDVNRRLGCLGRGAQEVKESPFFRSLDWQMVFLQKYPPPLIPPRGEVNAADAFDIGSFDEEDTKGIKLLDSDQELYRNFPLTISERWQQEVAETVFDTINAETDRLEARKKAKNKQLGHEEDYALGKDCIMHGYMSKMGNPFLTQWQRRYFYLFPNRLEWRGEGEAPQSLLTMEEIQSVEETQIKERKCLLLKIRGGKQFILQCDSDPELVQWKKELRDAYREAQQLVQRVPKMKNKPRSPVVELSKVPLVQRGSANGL
Sequence of ATP-binding cassette sub-family B member 6 (Homo sapiens) (Q9NP58 whole entry, looked up): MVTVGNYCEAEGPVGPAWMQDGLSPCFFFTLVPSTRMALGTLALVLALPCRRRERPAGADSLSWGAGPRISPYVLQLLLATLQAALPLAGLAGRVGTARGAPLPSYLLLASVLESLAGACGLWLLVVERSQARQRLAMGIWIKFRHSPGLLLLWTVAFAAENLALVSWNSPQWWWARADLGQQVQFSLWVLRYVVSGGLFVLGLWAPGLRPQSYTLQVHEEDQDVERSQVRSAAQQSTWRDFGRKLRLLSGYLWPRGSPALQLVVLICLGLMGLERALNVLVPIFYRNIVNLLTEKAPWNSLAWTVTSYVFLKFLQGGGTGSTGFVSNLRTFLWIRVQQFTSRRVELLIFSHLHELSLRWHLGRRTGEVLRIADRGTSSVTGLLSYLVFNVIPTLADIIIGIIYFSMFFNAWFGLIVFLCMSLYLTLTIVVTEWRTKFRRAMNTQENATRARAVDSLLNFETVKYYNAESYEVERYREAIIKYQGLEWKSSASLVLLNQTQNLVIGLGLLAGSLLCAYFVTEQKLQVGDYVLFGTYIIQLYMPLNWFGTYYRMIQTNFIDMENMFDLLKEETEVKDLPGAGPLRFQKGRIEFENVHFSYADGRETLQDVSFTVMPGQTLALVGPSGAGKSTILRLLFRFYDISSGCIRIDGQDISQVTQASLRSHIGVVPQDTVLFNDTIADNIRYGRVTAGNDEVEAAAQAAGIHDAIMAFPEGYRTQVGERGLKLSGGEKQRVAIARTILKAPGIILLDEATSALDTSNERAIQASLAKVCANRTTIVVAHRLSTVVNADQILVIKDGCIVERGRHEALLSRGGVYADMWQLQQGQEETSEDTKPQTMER
Sequence of Integrin beta-1 (Homo sapiens) + Integrin alpha-4 (Homo sapiens) (P05556 whole entry, looked up): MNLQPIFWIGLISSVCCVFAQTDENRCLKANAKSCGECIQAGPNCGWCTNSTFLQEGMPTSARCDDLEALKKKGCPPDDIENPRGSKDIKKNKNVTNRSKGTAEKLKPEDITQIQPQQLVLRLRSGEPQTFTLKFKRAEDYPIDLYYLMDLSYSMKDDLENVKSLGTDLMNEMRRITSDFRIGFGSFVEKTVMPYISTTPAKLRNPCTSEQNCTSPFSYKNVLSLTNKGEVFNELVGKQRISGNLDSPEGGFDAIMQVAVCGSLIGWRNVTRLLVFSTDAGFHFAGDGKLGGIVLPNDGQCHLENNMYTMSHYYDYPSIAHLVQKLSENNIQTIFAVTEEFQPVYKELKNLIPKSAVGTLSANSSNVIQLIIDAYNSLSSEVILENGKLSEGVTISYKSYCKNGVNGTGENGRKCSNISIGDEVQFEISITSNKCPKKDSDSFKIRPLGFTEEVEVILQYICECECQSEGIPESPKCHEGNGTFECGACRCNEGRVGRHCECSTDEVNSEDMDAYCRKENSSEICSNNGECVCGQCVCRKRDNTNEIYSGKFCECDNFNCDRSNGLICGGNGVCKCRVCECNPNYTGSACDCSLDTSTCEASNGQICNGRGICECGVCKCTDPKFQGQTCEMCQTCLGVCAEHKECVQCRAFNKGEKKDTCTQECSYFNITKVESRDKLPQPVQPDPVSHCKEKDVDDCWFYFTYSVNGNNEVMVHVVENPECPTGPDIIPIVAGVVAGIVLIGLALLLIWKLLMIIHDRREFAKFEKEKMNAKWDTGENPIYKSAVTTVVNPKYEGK
Sequence of Integrin beta-1 (Homo sapiens) + Integrin alpha-4 (Homo sapiens) (P13612 whole entry, looked up): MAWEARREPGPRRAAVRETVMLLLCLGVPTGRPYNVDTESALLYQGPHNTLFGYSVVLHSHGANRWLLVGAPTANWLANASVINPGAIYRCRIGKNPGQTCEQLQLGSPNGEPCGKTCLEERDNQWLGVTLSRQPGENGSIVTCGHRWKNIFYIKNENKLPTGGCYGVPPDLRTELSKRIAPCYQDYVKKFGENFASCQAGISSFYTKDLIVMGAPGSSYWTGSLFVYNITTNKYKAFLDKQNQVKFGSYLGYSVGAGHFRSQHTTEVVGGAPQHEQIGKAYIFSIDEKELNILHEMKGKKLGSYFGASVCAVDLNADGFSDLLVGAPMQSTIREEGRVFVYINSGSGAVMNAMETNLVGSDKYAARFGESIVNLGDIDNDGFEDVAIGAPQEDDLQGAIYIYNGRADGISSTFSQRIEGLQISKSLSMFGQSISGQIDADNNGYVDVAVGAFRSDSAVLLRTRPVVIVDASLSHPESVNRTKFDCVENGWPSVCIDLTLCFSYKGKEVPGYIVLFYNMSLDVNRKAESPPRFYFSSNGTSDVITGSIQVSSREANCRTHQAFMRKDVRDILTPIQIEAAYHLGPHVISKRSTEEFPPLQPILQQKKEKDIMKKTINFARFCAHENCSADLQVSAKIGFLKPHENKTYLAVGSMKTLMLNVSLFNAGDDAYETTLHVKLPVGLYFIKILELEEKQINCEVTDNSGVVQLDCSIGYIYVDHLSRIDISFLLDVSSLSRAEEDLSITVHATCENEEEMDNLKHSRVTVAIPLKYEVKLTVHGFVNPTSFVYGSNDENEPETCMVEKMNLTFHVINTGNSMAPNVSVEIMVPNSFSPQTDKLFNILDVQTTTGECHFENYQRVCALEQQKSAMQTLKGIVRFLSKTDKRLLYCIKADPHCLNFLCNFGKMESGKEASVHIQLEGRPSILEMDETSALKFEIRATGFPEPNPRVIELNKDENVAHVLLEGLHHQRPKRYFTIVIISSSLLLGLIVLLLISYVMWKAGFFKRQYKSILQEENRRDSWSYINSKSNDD
Sequence of AP-2 complex subunit beta (Homo sapiens) (P63010 whole entry, looked up, the tested form may be a part, one chain of several): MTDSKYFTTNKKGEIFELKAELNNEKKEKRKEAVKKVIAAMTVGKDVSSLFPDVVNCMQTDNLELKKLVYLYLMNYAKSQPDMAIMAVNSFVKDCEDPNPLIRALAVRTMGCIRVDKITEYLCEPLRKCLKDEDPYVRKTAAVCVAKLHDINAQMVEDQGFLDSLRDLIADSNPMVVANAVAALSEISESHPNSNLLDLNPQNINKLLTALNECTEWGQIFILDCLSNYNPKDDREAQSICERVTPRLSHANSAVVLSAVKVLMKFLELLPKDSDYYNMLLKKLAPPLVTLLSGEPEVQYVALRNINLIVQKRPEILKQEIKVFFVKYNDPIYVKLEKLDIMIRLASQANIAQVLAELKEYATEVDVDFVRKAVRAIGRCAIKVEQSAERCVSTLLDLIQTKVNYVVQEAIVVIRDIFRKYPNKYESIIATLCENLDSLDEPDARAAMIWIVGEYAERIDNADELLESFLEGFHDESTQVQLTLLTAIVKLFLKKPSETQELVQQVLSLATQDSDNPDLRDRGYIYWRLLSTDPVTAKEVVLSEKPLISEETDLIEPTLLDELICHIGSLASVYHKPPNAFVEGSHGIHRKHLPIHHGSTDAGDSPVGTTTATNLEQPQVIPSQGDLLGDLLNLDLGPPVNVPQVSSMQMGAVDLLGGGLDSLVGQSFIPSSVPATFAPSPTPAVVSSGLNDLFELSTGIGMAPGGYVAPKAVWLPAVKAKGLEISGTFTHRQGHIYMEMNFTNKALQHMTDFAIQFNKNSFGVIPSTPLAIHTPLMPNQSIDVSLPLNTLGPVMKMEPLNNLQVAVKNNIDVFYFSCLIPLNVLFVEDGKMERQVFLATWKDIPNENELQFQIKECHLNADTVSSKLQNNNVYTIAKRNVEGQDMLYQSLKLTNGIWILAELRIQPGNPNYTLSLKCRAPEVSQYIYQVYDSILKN

CC1=C/C(=N\OS(=O)(=O)c2ccccc2)C=CC1=O
inactive: GFP response vs DMSO [1] 126% | GFP response vs DMSO [2] 145% | GFP response vs DMSO [3] 103% | GFP response vs DMSO [4] 109% | percent response vs DMSO [5] 101%

O=C(NCCN1CCOCC1)c1ccc(Cl)cc1
64.3%: double positive events [6]
inactive: vesicle binding response [6] 168% | inhibition [7] -16% | aptamer binding inhibition [8] -1% | response [9] 15.8% | inhibition [10] 23.5% | response [11] -22.3% | binding (% of control) [12] 105% | inhibition [14] 14% | differentiation response [15] 15.9%
active: efflux inhibition (fraction of control) [13] 1.05

COC(=O)C[n+]1cccc2ccccc21
inactive: GFP response vs DMSO [1] 106% | GFP response vs DMSO [2] 103% | GFP response vs DMSO [3] 100% | GFP response vs DMSO [4] 118% | percent response vs DMSO [5] 105%

Oc1ccc(Cl)cc1Cc1cc(Cl)ccc1O
63.4%: double positive events [6]
inactive: vesicle binding response [6] 194% | superoxide response (% of plate) [16] 110% | aptamer binding inhibition [8] 3% | response [9] 17.5% | inhibition [10] 24.9% | response [11] 0.73% | binding (% of control) [12] 108% | efflux inhibition (fraction of control) [13] -0.04 | inhibition [14] 11% | differentiation response [15] 4.2%

CNc1nc(N(C)C)nc(N(C)C)n1
inactive: vesicle binding response [6] 64.3% | inhibition [7] -2.53% | aptamer binding inhibition [8] -1% | response [9] 8.29% | inhibition [10] 14.9% | response [11] 3.55% | binding (% of control) [12] 107% | inhibition [14] 11% | differentiation response [15] 41.3%
62.1%: double positive events [6]
active: efflux inhibition (fraction of control) [13] 0.92

COc1ccc(C)cc1NC(=O)CSc1nc(SC)ns1
inactive: GFP response vs DMSO [1] 97.2% | GFP response vs DMSO [2] 97.8% | GFP response vs DMSO [3] 100% | GFP response vs DMSO [4] 102% | percent response vs DMSO [5] 100%

CCn1c(=N)c(C(=O)NC)cc2c(=O)n3cccc(C)c3nc21
inactive: vesicle binding response [6] 26.6% | inhibition [7] -8.75% | aptamer binding inhibition [8] 2% | response [9] -15.1% | response [11] -34.5% | binding (% of control) [12] 108% | inhibition [14] 5% | differentiation response [15] 24.7%
55.2%: double positive events [6]
active: efflux inhibition (fraction of control) [13] 1.08

CCOC(=O)c1cnc(SCC(=O)NCc2ccco2)nc1N
inactive: GFP response vs DMSO [1] 99.2% | GFP response vs DMSO [2] 97.8% | GFP response vs DMSO [3] 96.8% | GFP response vs DMSO [4] 111% | percent response vs DMSO [5] 95.9%

CN1CCc2cccc3c2[C@H]1Cc1ccc(O)c(O)c1-3
inactive: vesicle binding response [6] 187% | inhibition [7] -17.1% | aptamer binding inhibition [8] 4% | response [9] 6.81% | inhibition [10] 3.9% | response [11] 2.95% | binding (% of control) [12] 94.3% | efflux inhibition (fraction of control) [13] 0.08 | inhibition [14] -1% | differentiation response [15] 20.8%
61%: double positive events [6]

Cc1ccc(S/C(=N\S(=O)(=O)c2ccc(Cl)cc2)c2ccccc2)cc1
inactive: GFP response vs DMSO [1] 101% | GFP response vs DMSO [2] 105% | GFP response vs DMSO [3] 98% | GFP response vs DMSO [4] 107% | percent response vs DMSO [5] 99.1%

COc1ccc(-c2nc(CS(=O)(=O)CC(=O)NCc3cccc(Br)c3)c(C)o2)cc1
inactive: GFP response vs DMSO [1] 109% | GFP response vs DMSO [2] 119% | GFP response vs DMSO [3] 101% | GFP response vs DMSO [4] 113% | percent response vs DMSO [5] 99.3%

CS(=O)(=O)Oc1ccc2c(c1)O/C(=C\C=C\c1ccccc1)C2=O
inactive: vesicle binding response [6] 247% | inhibition [7] -40.9% | aptamer binding inhibition [8] 4% | response [9] 26.6% | inhibition [10] 27.4% | response [11] -12.2% | binding (% of control) [12] 88.2% | efflux inhibition (fraction of control) [13] -0.14 | inhibition [14] -22% | differentiation response [15] 30.5%
64.8%: double positive events [6]

CCC(=C/c1sc2ccc3ccccc3c2[n+]1C)/C=C1\Sc2ccc3ccccc3c2N1C
active: GFP response vs DMSO [1] 2930% | GFP response vs DMSO [2] 285% | GFP response vs DMSO [4] 303%
inactive: GFP response vs DMSO [3] 451% | percent response vs DMSO [5] 98.8%

CC(C)NC[C@@H](O)c1ccc(O)c(O)c1
inactive: vesicle binding response [6] 125% | inhibition [7] -27.9% | superoxide response (% of plate) [16] 97.4% | inhibition [10] 0.64% | response [11] 11.9% | binding (% of control) [12] 97.3% | efflux inhibition (fraction of control) [13] 0 | inhibition [14] 2% | differentiation response [15] -7.5%
58%: double positive events [6]

CCCCNc1c(-c2cccc(Sc3ccc(OC)cc3)c2)nc2ccccn12
inactive: GFP response vs DMSO [1] 138% | GFP response vs DMSO [2] 129% | GFP response vs DMSO [3] 92.7% | GFP response vs DMSO [4] 120% | percent response vs DMSO [5] 90.6%

O=C(COc1cccnc1[N+](=O)[O-])Nc1ccc(Cl)cc1F
inactive: GFP response vs DMSO [1] 99.2% | GFP response vs DMSO [2] 101% | GFP response vs DMSO [3] 99.5% | GFP response vs DMSO [4] 103% | percent response vs DMSO [5] 97.4%

CCCn1nc(C(=O)NNC(=O)CCOc2ccccc2OCC)c2ccccc2c1=O
inactive: GFP response vs DMSO [1] 102% | GFP response vs DMSO [2] 97.8% | GFP response vs DMSO [3] 102% | GFP response vs DMSO [4] 121% | percent response vs DMSO [5] 99%

CCN1/C(=C/c2ccc3ccc(C)cc3[n+]2CC)Sc2ccccc21
active: GFP response vs DMSO [1] 392% | GFP response vs DMSO [2] 1240% | GFP response vs DMSO [4] 1630% | percent response vs DMSO [5] 203%
inactive: GFP response vs DMSO [3] 136%

COc1cccc(/C=N/Nc2ncc(C(F)(F)F)cc2Cl)c1O
inactive: GFP response vs DMSO [2] 143% | GFP response vs DMSO [3] 102% | GFP response vs DMSO [4] 132% | percent response vs DMSO [5] 86.2% | fluorescence change (kMESF span) [17] 1.52
active: GFP response vs DMSO [1] 200%

COc1ccc(CCNC(=O)CS(=O)(=O)Cc2nc(-c3ccc(C)cc3)oc2C)cc1OC
inactive: GFP response vs DMSO [1] 103% | GFP response vs DMSO [2] 99.6% | GFP response vs DMSO [3] 95.5% | GFP response vs DMSO [4] 100% | percent response vs DMSO [5] 101%

C#CCOCCOCCOCCNc1nc(N2CCN(C(=O)CCCCCCCCCCNC(=O)[C@H](CCCCN)n3cc(C)nn3)CC2)nc(N2CCN(C(=O)CCCCCCCCCCNC(=O)[C@H](CO)n3cc(CCCSC)nn3)CC2)n1
inactive: GFP response vs DMSO [1] 109% | GFP response vs DMSO [2] 119% | GFP response vs DMSO [3] 97.6% | GFP response vs DMSO [4] 110% | percent response vs DMSO [5] 104%

Cc1[nH]c2ccccc2c1C(=O)CN1CCCC1
inactive: vesicle binding response [6] 26% | inhibition [7] -4.6% | aptamer binding inhibition [8] -4% | response [9] 7.28% | inhibition [10] 4.83% | response [11] -0.48% | binding (% of control) [12] 110% | efflux inhibition (fraction of control) [13] 0.24 | inhibition [14] 48% | differentiation response [15] 28.6%
61.6%: double positive events [6]

Cc1ccc2nc(N(CCN(C)C)C(=O)C3=COCCO3)sc2c1
inactive: GFP response vs DMSO [1] 102% | GFP response vs DMSO [2] 105% | GFP response vs DMSO [3] 98.9% | GFP response vs DMSO [4] 103% | percent response vs DMSO [5] 104%

COc1ccc(C2(C)ON(c3ccccc3C(F)(F)F)C2=O)cc1 (centres undefined)
inactive: GFP response vs DMSO [1] 113% | GFP response vs DMSO [2] 103% | GFP response vs DMSO [3] 100% | GFP response vs DMSO [4] 100% | percent response vs DMSO [5] 101% | fluorescence change (kMESF span) [17] 0.5

CN(Cc1ccccc1)C(=O)C(=O)c1cn(CC(=O)N2CCCC2)c2ccccc12
inactive: GFP response vs DMSO [1] 103% | GFP response vs DMSO [2] 96.1% | GFP response vs DMSO [3] 95% | GFP response vs DMSO [4] 103% | percent response vs DMSO [5] 98.3%

O=C(NCCN1CCCCC1)c1c(O)c2ccccc2[nH]c1=O
61.8%: double positive events [6]
inactive: vesicle binding response [6] 38% | inhibition [7] -6.68% | aptamer binding inhibition [8] -4% | response [9] 0.73% | inhibition [10] 5.65% | response [11] 3.25% | binding (% of control) [12] 109% | inhibition [14] -4% | differentiation response [15] 21.8%
active: efflux inhibition (fraction of control) [13] 0.49
